High-throughput results deposited in PubChem by National Center for Advancing Translational Sciences (NCATS).
KB-V1 cytotox – KB-V1 MDR subline cytotoxicity | hit rate 3.4% among 400,000 | Potency, µM (series often up to 46.1 µM), actives largely listed as cytotoxic | KB-V1 MDR cells viability, CellTiter-Glo, 72 h; note: % is set by controls: 0 for no effect and ±100 for the full control effect; nearly all actives have a fitted effect of over 60% in size
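KB-V1, DMEM (no phenol red) + 10% FBS; cpd pin-transferred, titration series; 72 h, 37 degrees C; CellTiter-Glo, luminescence. Data normalized, curve-fit.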
MCF10A rerep – DNA re-replication induction in MCF 10a cells; hit rate 2.9% among 350,000; Potency, µM (series often up to 46.1 µM), inactives show at the highest dose activity, positive = re-replication, most hits filed as activators; MCF 10A DNA re-replication, Hoechst nuclear intensity, 48 h; note: % of control where 0% means no effect; nearly all actives have a fitted effect of over 50% in size
PINK1 modulator – PINK1 expression modulation. AID 624263. hit rate 0.2% among 410,000. Potency, µM (doses to about 76.6 µM), inactives show at the highest dose activation (PINK1 increase), most hits filed as activators. PINK1 immunofluorescence, high-content cytometry, 24 h; active = well fitted activation curve with a large enough effect; inconclusive = small, poorly fitted or top-dose-only effect; cell line not stated here; note: % of control where 0% means no effect; nearly all actives have a fitted effect of over 65% in size
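PINK1 protein, normally rapidly degraded, was detected by immunofluorescence after 24 hour compound treatment of a stable cell line. Titration data (5 concentrations) came from laser-scanning cytometry, with CCCP-treated wells as controls.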
SW480 rerep – inducers of DNA re-replication in SW480 colon cancer cells. Potency, µM (highest dose often 46.1 µM), inactives show at the highest dose re-replication activation, actives largely listed as activators. AID 624297. hit rate 1.8% among 340,000. SW480 DNA re-replication, Hoechst DNA content imaging, 48 h; note: % of control where 0% means no effect; nearly all actives have a fitted effect of over 55% in size
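Per well, 250 cells were exposed to pinned compound for 48 hr. Nuclear DNA was visualised with Hoechst (40 min, 37 C) and total object intensity recorded by fluorescence scanning.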
KB-3-1 tox – KB-3-1 parental cell cytotoxicity. KB-3-1 viability, CellTiter-Glo ATP luminescence, 72 h. Potency, µM (top dose mostly 46.1 µM), hits mostly cytotoxic. hit rate 1.4% among 400,000; note: % is set by controls: 0 for no effect and ±100 for the full control effect; nearly all actives have a fitted effect of over 60% in size
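Parental KB-3-1 adenocarcinoma cells in phenol-red-free DMEM with 10% FBS were pin-treated with compounds at several concentrations, incubated 72 h at 37 °C, and viability read by CellTiter-Glo luminescence; concentration-effect curves were fitted after normalization.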
* = called active by the depositor; i = inactive; ? = inconclusive; . = no result shown; [ ] = dose if it differs, or a comment. Compounds with a hit are over-represented: about 6.7% of the library has one in this group of screens. Unless noted, calls come from the whole dose curve; as a rule, active = well fitted curve in the direction sought with a large enough effect; inconclusive = small, poorly fitted or top-dose-only effect, or another doubt; inactive = no such curve, though single readings can be large; an effect the other way counts as inactive or inconclusive. Potency is the fitted concentration of half-maximal effect.

SMILES	KB-V1 cytotox	MCF10A rerep	PINK1 modulator	SW480 rerep	KB-3-1 tox
CCOc1cc(N2CCOCC2)c(OCC)cc1NC(=O)CSc1ncccc1C(=O)O	i	-13.2%	-0.3%	-3.8%	i
COc1ccc(OC)c(/C=C/C(=O)c2ccc3c(c2)OCCO3)c1	?	20.6µM*	-1.5%	7.5%	?
Cc1cccc(Nc2nc(N)nc(CN3CCN(c4ccccc4F)CC3)n2)c1	2.31µM*	?	7.3%	?	i
NC(=O)NN=C1CCC(OCc2ccccc2)CC1CC(=O)O (configuration not stated)	i	.	2.5%	.	i
O=C(O)c1ccc(CNS(=O)(=O)c2ccc3ccccc3c2)cc1	i	-1.9%	-0.5%	-12.4%	i
C=CCOc1c(Cl)cc(C(=S)N2CCCC2)cc1OCC	9.2µM*	11.6µM*	2.0%	?	6.51µM*
CSc1nnc2n(-c3cccc(C)c3)c(=O)c3c4c(sc3n12)CCCC4	?	.	-0.1%	.	i
Cc1[nH]nc(N=CC2=C(O)CC(c3ccco3)CC2=O)c1-c1ccc(Cl)cc1 (configuration not stated)	16.4µM*	18.1%	6.5%[38.3 µM]	-0.7%	i
O=C(Nc1nc2cc3c(cc2s1)OCO3)C1CC1	i	9.3%	10.9%	?	i
CCCCSCCCNC(=O)c1cn(CC)c2ccc(S(=O)(=O)N3CCCCCC3)cc2c1=O	?	.	1.2%	.	i
CCOc1cc(/C=C/C(=O)O)ccc1OCCO	i	0.1%	-0.2%	-41.1%	i
Cc1ccc(N(CC(=O)Nc2ccc3c(c2)OCCO3)S(=O)(=O)c2c(C)noc2C)cc1	?	-2.8%[9.22 µM]	-1.9%	-0.8%	i
CCc1cccc(NS(=O)(=O)c2ccc3c(c2)CC(C)N3C(=O)C2CC2)c1 (configuration not stated)	13µM*	.	-0.1%	.	?
COC(=O)c1c(N)n(-c2ccc(OC)c(Cl)c2)c2nc3ccccc3nc12	i	.	-1.3%	.	i
CCCCCCCNC(=O)c1ccc(N2CCC3(CC2)OCCO3)c([N+](=O)[O-])c1	9.2µM*	25.4%	2.3%	-61.1%	i
CCCCn1c(SCC(=O)NCc2ccco2)nc2c(sc3ccccc32)c1=O	?	-0.8%	?	-3.5%	i
CCN1CCN(c2ccc(S(=O)(=O)N3CCCCC3)cc2NC(=O)c2ccc(C)c(C)c2)CC1	i	-0.2%	0.9%	1.2%	i
CCn1c(SCC(=O)c2[nH]c(C)c(C(C)=O)c2C)nnc1-c1cccs1	2.59µM*	1.0%	-1.6%	-0.7%	?
COc1cc(C(=O)C(=O)N2CCN(c3ccccc3)CC2)cc(OC)c1OC	?	.	.	.	20.6µM*
N#Cc1cc(Oc2cccc3cccnc23)c(-n2nnc3ccccc32)cc1C#N	?	14.1µM*	-1.3%[38.3 µM]	?	?
CCNC(=S)N1CCN(c2ccc([N+](=O)[O-])cc2)CC1	i	2.8%	-2.2%	-5.9%	i
O=C(Nc1cccc(-n2cccn2)c1)C1CCCN(Cc2cc3ccccc3[nH]2)C1 (configuration not stated)	i	20.6µM*	-0.2%	?	i
C/C(=N\NC(=O)CCCNc1ccccc1)c1ccncc1	i	?	0.9%	-1.0%	i
CCOC(=O)CSc1nc2cc(OCC)ccc2cc1C#N	i	10.5%	.	-6.6%	i
C=CCNC(=O)CSc1nc2sc3c(c2c(=O)n1CCCOC)CCC3	i	6.51µM*	2.2%	-2.9%	i
CC1(Cc2cccc(F)c2)C(=O)Nc2ccc(S(=O)(=O)NC3CCCCC3)cc21 (configuration not stated)	i	.	0.0%	.	i
